Whole data set: some 33,000 sequences, median “E-score (-0.5 to 0.5)” near -0.016, cut for the highest 2% near 0.31. This excerpt belongs to a sample that is enriched for the highest values.
What follows are sequences tested against Cst6 (UniProt P40535) (assay: PBM E-score (8-mer binding enrichment) (E-score (-0.5 to 0.5)); higher = stronger / more preferred TF binding). Conditions: protein concentration: 200 nM; construct: GST-DNA-binding domain.
How it was run: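 Universal all-10-mer Agilent arrays, double-stranded by primer extension on fresh or once-stripped slides, were probed with about 100-200 nM GST-tagged yeast transcription factors made by PURExpress. Fluorescent anti-GST detected bound protein, and masliner normalised the scans. E-scores from the Universal PBM Analysis Suite were given to each ungapped eight-base word pooled with its reverse complement.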

Chain of UniProt P40535 (P40535 whole entry, the tested form may be a part): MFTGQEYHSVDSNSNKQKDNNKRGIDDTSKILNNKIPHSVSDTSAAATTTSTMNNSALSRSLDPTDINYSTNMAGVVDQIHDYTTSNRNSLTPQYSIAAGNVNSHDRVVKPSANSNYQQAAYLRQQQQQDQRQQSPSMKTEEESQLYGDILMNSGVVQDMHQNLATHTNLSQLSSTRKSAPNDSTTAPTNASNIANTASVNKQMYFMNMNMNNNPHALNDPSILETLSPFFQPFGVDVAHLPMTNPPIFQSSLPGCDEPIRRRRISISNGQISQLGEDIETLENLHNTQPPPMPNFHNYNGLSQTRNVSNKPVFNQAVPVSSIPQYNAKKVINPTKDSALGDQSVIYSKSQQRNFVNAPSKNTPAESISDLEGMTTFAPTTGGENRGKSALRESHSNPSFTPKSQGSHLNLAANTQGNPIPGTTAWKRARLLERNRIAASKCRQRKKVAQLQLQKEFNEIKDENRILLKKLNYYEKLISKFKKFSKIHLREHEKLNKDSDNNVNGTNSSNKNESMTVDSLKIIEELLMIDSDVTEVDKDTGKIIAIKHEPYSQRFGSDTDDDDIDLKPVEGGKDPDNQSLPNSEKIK

Sequence | PBM E-score
GGCCGTGA | 0.14
AATTAATA | 0.39
ATAGATGC | -0.0272
GTCATGAA | 0.268
ACATGACG | 0.435
GCACGTAC | -0.00487
CCGTCACC | 0.411
GGCGATTA | 0.188
AAACATCA | 0.268
CGCCGAGC | 0.0842
ACCGTAAG | 0.109
CAAAAAAC | 0.201
AATTACCC | 0.0706
CTATAATA | 0.0135
GTCATTGA | 0.391
AGCACGGC | 0.198
CAATGATG | 0.391
ATCGCGTG | 0.0786
AAGGGACT | -0.229
ATACGTCG | 0.215
TATCATGA | 0.186
CACGTCTG | 0.0582
AATGACAG | 0.167
AAATTACC | 0.199
GCATGTCA | 0.287

Sequence | PBM E-score
AAATGATG | 0.332
AGTCTCAA | -0.217
GAGACCCC | -0.279
AGTACTGC | -0.173
CTTATTAC | 0.231
GCACCTGC | -0.114
AACGTCGA | 0.133
CTCCTTTA | -0.251
ATATTACG | 0.415
CGAAAAGA | 0.313
ACATTAAA | 0.198
CCGTGACA | 0.15
TACCTACA | 0.0531
AGGCGTCA | 0.256
ATCATGAA | 0.17
CAGCGTGA | 0.0151
AATATAAA | 0.331
CTGCGCTC | -0.292
CGTCATAG | 0.468
GCTAATTA | 0.166
GCGTAAAC | 0.168
AATTTTAA | 0.25
CTTGACGC | 0.214
CACCGTCG | -0.174
AACGTCTC | -0.0757

Sequence | PBM E-score
AAGTCTTG | -0.0973
TATGCTAA | 0.0861
ATACATCA | 0.398
CACTTACA | 0.173
CATCACCG | 0.305
GGACGAAC | -0.0196
ATGTGACA | 0.151
CGTCACAC | 0.414
GCCGCGGA | 0.0146
CGACTACC | -0.363
ATACGTTC | 0.0426
CCACGTAA | 0.275
GAGGAGGA | -0.288
CTGACGAC | 0.216
CATATGAG | 0.0643
GGTTGCGA | -0.0447
GTCACATA | 0.245
ATTCACAC | 0.134
AGGAACTC | -0.0807
ATGCCTCG | 0.317
TAATTTAA | 0.287
TTCATCAA | 0.151
ATACGTAT | 0.376
AATCCCTC | -0.0193
AGTACGTA | 0.267

Sequence | PBM E-score
GGACATAA | 0.0407
ATTAAAAC | 0.213
CCTGGGGA | -0.402
CCTCAACG | -0.102
AAAAGTGT | 0.0733
CTAGATTC | -0.0987
GCGAAAAA | 0.197
GGGACGCA | -0.173
AATGATGG | 0.186
CATTGCGC | 0.0683
CAAAGCTA | 0.0247
CACGTGCG | -0.038
AAATTATA | 0.278
TGACCTAA | 0.362
AATATAAG | 0.352
CCGATCTC | -0.145
ATGACATA | 0.45
ATAATGAC | 0.295
CCGCTCCA | -0.152
GACGTCGA | 0.292
CGCGGCGC | 0.372
GATAGTAA | 0.14
GCAATTTA | 0.151
AATGATGT | 0.41
ACGTAAGA | 0.448

Sequence | PBM E-score
GTTTTATA | 0.122
AAATTCGC | 0.211
ACTACCGC | -0.0306
CTCGTCAA | 0.0507
AAGATGTA | 0.169
AAATTACT | 0.222
GATGATAC | 0.127
AATTACAG | 0.15
CCAAGGCC | -0.19
GGAGCTGA | -0.207
ACGTAAGC | 0.381
AGATGACA | 0.283
CGCGCGAG | 0.0316
ACGTAAGG | 0.347
AATAATCA | 0.209
ACGGTAAA | 0.129
CGTTCTTC | 0.151
GTCCCATA | -0.14
CTATGTCA | 0.392
ACTGCGTC | 0.147
CGATGTAA | 0.117
AGCCAGTC | -0.244
AAATATTA | 0.286
ACATGACA | 0.274
ACGTTATC | 0.269

Sequence | PBM E-score
AAGTCACA | 0.119
CACGTAAG | 0.292
GTGCGTCA | 0.432
AATCATCT | 0.114
CATGATCA | 0.231
AGTCATCC | -0.0119
ACGTATAA | 0.309
ATTTCGGG | 0.0105
AAATGACG | 0.466
ACGGTGAT | 0.121
CCACCTCA | -0.114
CTACGTCC | -0.0878
AAAGCGCT | 0.183
CCGGCACC | -0.146
CGTCTATA | -0.0233
ACTATGAC | 0.264
AATTGGCG | 0.198
CTGCGTCA | 0.428
GTCCGAGA | 0.0681
ACTCGTCA | 0.351
GCGCCGCC | 0.25
AGAGCGGA | -0.0178
CTCCTGGC | -0.195
CAAACCCC | -0.178
AGACGTAG | -0.133

Sequence | PBM E-score
ATCGTCAT | 0.448
AAGACGAG | -0.203
CAACGTTC | -0.13
AGGCTGGC | -0.195
AGTGAACC | -0.0808
CGTCACAA | 0.4
AACGGCAG | 0.134
GCGCGTAA | 0.224
ATTTGTGG | 0.0944
GGAGGCCA | -0.314
CCACGCAA | 0.043
ATGACGGC | 0.365
GCACAGAA | 0.109
CCGGATTC | -0.172
ATACGTCA | 0.494
AATAAACG | 0.157
ACGGCGTA | 0.358
AAATAAAG | 0.104
GCAAATGC | 0.0351
GCTCCGCC | -0.185
GGTGGCGA | -0.11
TTCTGCAA | 0.138
CGACACAC | 0.0466
CGCTGCAC | -0.0108
AGGCGCCA | 0.0572

Sequence | PBM E-score
GGAGATCA | -0.0624
CCACGGCG | 0.309
CATCGTCA | 0.372
GCGCTGCA | -0.0118
AACGGCGC | 0.251
AATTTTGC | 0.144
CGCTTCGC | -0.0922
AGGCGACT | -0.103
CTTTCTGC | 0.0175
GTACGTCA | 0.49
AAGGTTGG | 0.0155
AGGGGCTG | -0.271
CAACAGCA | 0.00053
ATCATCAC | 0.341
AAATCATC | 0.175
TCTTCACA | 0.113
CTGACGGA | 0.165
ATTTCAGC | 0.00693
CTAATTTA | 0.321
CCTGACGC | -0.0402
ACGGTGAC | 0.307
GGGGCTTA | -0.346
ACAAGCGT | 0.0465
ATGTCTGG | -0.0099
CCTCATAA | 0.199

Sequence | PBM E-score
ATCGATAC | 0.171
AGTGATGA | 0.284
AGTCACAG | -0.0682
CATCACCC | 0.308
GCGCAATA | -0.079
GGCATCAA | 0.0768
CCGGCGTC | -0.0641
AACCTTCG | 0.0222
GTGTATGA | 0.186
CAACGTTA | 0.119
ACGTTATA | 0.31
AACTGCTC | -0.0302
ACGACGCA | 0.145
GTAATCAC | 0.225
ATAAGAAT | 0.253
GTAGTGAC | 0.332
TGCCTAAA | 0.0602
ACTCATCA | 0.00088
CGATGCAA | -0.0639

— the supplement of paper PMC3334620
